Results filed as inconclusive are left out. Unmarked numbers belong to inactive results. Active and inactive are the calls of the source. Unless noted, calls come from the whole dose curve; as a rule, active = well fitted cell-killing curve with a large enough effect in the repeat runs; inconclusive = weak or mixed curves; inactive = no such curve, though single readings can be large or run the other way.
% is set by controls: 0 for no effect and ±100 for the full control effect.

Sequence of Peroxisome proliferator-activated receptor delta (Homo sapiens) (Q03181 whole entry, looked up): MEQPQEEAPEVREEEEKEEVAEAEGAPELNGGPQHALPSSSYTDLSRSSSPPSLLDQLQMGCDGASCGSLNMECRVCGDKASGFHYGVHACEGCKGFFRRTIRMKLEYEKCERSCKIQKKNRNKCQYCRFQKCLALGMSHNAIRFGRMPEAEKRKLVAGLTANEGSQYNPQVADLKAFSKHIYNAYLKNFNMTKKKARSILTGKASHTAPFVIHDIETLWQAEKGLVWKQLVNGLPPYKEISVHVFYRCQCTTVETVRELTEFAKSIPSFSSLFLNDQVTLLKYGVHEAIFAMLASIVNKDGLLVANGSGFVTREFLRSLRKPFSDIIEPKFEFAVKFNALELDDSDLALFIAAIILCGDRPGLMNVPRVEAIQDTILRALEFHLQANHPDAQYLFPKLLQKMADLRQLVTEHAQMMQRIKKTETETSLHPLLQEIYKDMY

Test system in one experiment: not listed separately
The experiment is described as follows: qHTS assay to identify small molecule agonists of the peroxisome proliferator-activated receptor delta (PPARd) signaling pathway - cell viability counter screen (AID 743211). Note: nearly all actives have a fitted effect of over 55% in size. Note: potency is the fitted concentration of half-maximal effect. The settings on record: PPARd-bla HEK293H viability, CellTiter-Glo luminescence, 17 h; series mostly up to 62.6 µM; activity change, negative = cytotoxicity: at the top concentration. The method in brief:
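Viability of GeneBLAzer PPARd UAS-bla HEK293H cells was assessed after 17 h compound incubation at 37C, using CellTiter-Glo reagent added after the reporter read and luminescence recorded 30 min later.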
A general note: In qHTS, concentration-response curves come from the screen itself.
As for `Cc1cn([C@H]2C[C@H](F)[C@@H](CO)O2)c(=O)[nH]c1=O`, the “activity change, negative = cytotoxicity” value was 0.267%.

As for `COc1cc(NC(C)CCCN)c2ncccc2c1` (stereo unspecified), the “activity change, negative = cytotoxicity” value is -15%.

With `CN1CCCN(C(c2ccccc2)c2ccc(Cl)cc2)CC1` (stereo unspecified), the Potency is 21.1 µM (active).

Turning to `COc1cc(S(=O)(=O)Nc2ccccc2)c(OC)cc1N`, the “activity change, negative = cytotoxicity” value was -2.15%.

For `CC(C)(C)S`, the “activity change, negative = cytotoxicity” value is 11.6% [at 81.1 µM].

`COc1ccc(/C=C/C(=O)c2ccc(OC)cc2OC)cc1`: the “activity change, negative = cytotoxicity” value was -13.7%.

`NC(=O)CCCCC(N)=O`: the “activity change, negative = cytotoxicity” value is 0.827% [at 81.1 µM].

With `CCNc1nc(N)nc(Cl)n1`, the “activity change, negative = cytotoxicity” value is 3.4%.

Turning to `CN(C)CC/C=C1\c2ccccc2Sc2ccc(Cl)cc21`, the Potency is 29.8 µM (active).

With `CCN(CC)CC(=O)Nc1c(C)cccc1C(=O)OC`, the “activity change, negative = cytotoxicity” value is -3.54%.

Take `Cc1cccc2sc(N)nc12`: the “activity change, negative = cytotoxicity” value is -2.4% [at 81.1 µM].

Consider `CC(O)Cn1cnc2c1c(=O)n(C)c(=O)n2C` (stereo unspecified), for which the “activity change, negative = cytotoxicity” value was 15.3%.

As to `O=C(O)CN1C(=O)c2cccc3cccc(c23)C1=O`, the “activity change, negative = cytotoxicity” value was 0.746%.

Take `O=C1NC(=O)c2cccc3cccc1c23`: the “activity change, negative = cytotoxicity” value is 4.94%.

As to `CCCc1nc2c(C)cc(-c3nc4ccccc4n3C)cc2n1Cc1ccc(-c2ccccc2C(=O)O)cc1`, the “activity change, negative = cytotoxicity” value is -8.91%.

In the case of `FC(F)(F)C(F)(F)C(F)(F)C(F)(F)CCI`, the “activity change, negative = cytotoxicity” value was 5.45% [at 29.1 µM].

For the compound `CCN(CC)C(=O)/C(C#N)=C/c1cc(O)c(O)c([N+](=O)[O-])c1`, the “activity change, negative = cytotoxicity” value was -16.7%.

As for `COc1ccc2nc(S(=O)Cc3ncc(C)c(OC)c3C)[nH]c2c1` (stereo unspecified), the Potency result is “inactive”.

Turning to `CNS(=O)(=O)c1cc(C(=O)N2CCC(CCN3C4CCC3CC(n3c(C)nc5ccccc53)C4)(c3cccc(F)c3)CC2)c(Cl)cc1F` (stereo unspecified), the Potency was 8.71 µM (active).

`COC(=O)CC(C(C)=O)C(=O)OC` (stereo unspecified): the “activity change, negative = cytotoxicity” value is 0.245%.

Take `CC1CCC(C(C)CS)CC1S` (stereo unspecified): the “activity change, negative = cytotoxicity” value was -0.571%.

In the case of `CCCCCCCC(=O)OCCCCCC`, the “activity change, negative = cytotoxicity” value is 8.44%.

As to `CC(C)CC(O)CC(C)C`, the “activity change, negative = cytotoxicity” value is -5.46%.

`COc1ccc(C)cc1`: the “activity change, negative = cytotoxicity” value is 2.7%.

With `Nc1ccn([C@H]2CS[C@@H](CO)O2)c(=O)n1`, the “activity change, negative = cytotoxicity” value is 0.8%.

With `Cc1cc(CCC(=O)OCCOCCOCCOC(=O)CCc2cc(C)c(O)c(C(C)(C)C)c2)cc(C(C)(C)C)c1O`, the “activity change, negative = cytotoxicity” value was -10.2%.

In the case of `O=C(O)c1cc(Cl)cc(Cl)c1O`, the “activity change, negative = cytotoxicity” value was -0.272%.

For the compound `CC(C)C(=O)OCCOc1ccccc1`, the “activity change, negative = cytotoxicity” value was 5.79%.

As for `COC(=O)c1sccc1S(N)(=O)=O`, the “activity change, negative = cytotoxicity” value is 2.72%.

For `CNC1CCCN(c2c(F)cc3c(=O)c(C(=O)O)cn(C4CC4)c3c2OC)C1` (stereo unspecified), the “activity change, negative = cytotoxicity” value is -5.35%.

Turning to `c1ccc(CCCc2ccncc2)cc1`, the “activity change, negative = cytotoxicity” value was 0.181%.

Take `Nc1ccc(NC(=O)c2ccc(N)cc2)cc1`: the “activity change, negative = cytotoxicity” value is -13.2%.

With `CC[C@@H](CO)NCCN[C@@H](CC)CO`, the “activity change, negative = cytotoxicity” value is -0.704%.

As for `O=C(c1ccccc1)c1ccc(O)cc1`, the “activity change, negative = cytotoxicity” value was -11.2% [at 81.1 µM].

On to `Nc1ccc(N=Nc2ccc(N)cc2)cc1`, for which the “activity change, negative = cytotoxicity” value is -2.95%.

Consider `CNc1c2c(nn1C)CCCC2`, for which the “activity change, negative = cytotoxicity” value is 0.474%.

Another experiment has as its target Peroxisome proliferator-activated receptor delta (Homo sapiens) (UniProt Q03181). Briefly: qHTS assay to identify small molecule agonists of the peroxisome proliferator-activated receptor delta (PPARd) signaling pathway (AID 743212; calls by dose curve). The following applies: HEK293H PPARd-UAS-bla, beta-lactamase FRET ratio, 17 h; series mostly up to 62.6 µM; activation: at the top concentration. In a few lines:
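Read-out: beta-lactamase FRET fluorescence after 2 h room-temperature incubation with LiveBLAzer B/G substrate. Cells were HEK293H carrying a UAS-bla reporter for PPARd, treated at 37 C with DMSO-dissolved compounds.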
On to `Cc1cn([C@H]2C[C@H](F)[C@@H](CO)O2)c(=O)[nH]c1=O`, for which the “activation” value is -0.694%.

Turning to `COc1cc(NC(C)CCCN)c2ncccc2c1` (stereo unspecified), the “activation” value is -1.7%.

Turning to `COc1cc(S(=O)(=O)Nc2ccccc2)c(OC)cc1N`, the “activation” value is -0.125%.

On to `CC(C)(C)S`, for which the “activation” value is -3.04% [at 81.1 µM].

With `COc1ccc(/C=C/C(=O)c2ccc(OC)cc2OC)cc1`, the “activation” value was -9.22%.

`NC(=O)CCCCC(N)=O`: the “activation” value was -0.209% [at 81.1 µM].

In the case of `CCNc1nc(N)nc(Cl)n1`, the “activation” value was -2.3%.

As to `CCN(CC)CC(=O)Nc1c(C)cccc1C(=O)OC`, the “activation” value is 3.53%.

Turning to `Cc1cccc2sc(N)nc12`, the “activation” value is 0.019% [at 81.1 µM].

For the compound `CC(O)Cn1cnc2c1c(=O)n(C)c(=O)n2C` (stereo unspecified), the “activation” value is 2.82%.

On to `CCCc1nc2c(C)cc(-c3nc4ccccc4n3C)cc2n1Cc1ccc(-c2ccccc2C(=O)O)cc1`, for which the “activation” value was -13.2%.

For the compound `FC(F)(F)C(F)(F)C(F)(F)C(F)(F)CCI`, the “activation” value was 0.991% [at 29.1 µM].

Take `COc1ccc2nc(S(=O)Cc3ncc(C)c(OC)c3C)[nH]c2c1` (stereo unspecified): the “activation” value was 0.705%.

Take `COC(=O)CC(C(C)=O)C(=O)OC` (stereo unspecified): the “activation” value is 2.4%.

As for `CC1CCC(C(C)CS)CC1S` (stereo unspecified), the “activation” value is -1.97%.

Take `CCCCCCCC(=O)OCCCCCC`: the “activation” value is 1.94%.

With `COc1ccc(C)cc1`, the “activation” value was -2.99%.

For the compound `COc1ccc(-n2nc(C(F)F)cc2-c2ccc(S(C)=O)cc2)cc1` (stereo unspecified), the “activation” value is -5.15%.

Turning to `CC(C)C(=O)OCCOc1ccccc1`, the “activation” value was -0.469%.

Regarding `c1ccc(CCCc2ccncc2)cc1`, the “activation” value was 0.98%.

`Nc1ccc(NC(=O)c2ccc(N)cc2)cc1`: the “activation” value was -4.92%.

On to `CC[C@@H](CO)NCCN[C@@H](CC)CO`, for which the “activation” value was -8.11%.

As for `O=C(c1ccccc1)c1ccc(O)cc1`, the “activation” value is -2.37% [at 81.1 µM].

Regarding `CCN(Cc1cccc(S(=O)(=O)O)c1)c1ccc(C(=C2C=CC(=[N+](CC)Cc3cccc(S(=O)(=O)O)c3)C=C2)c2ccc(O)cc2S(=O)(=O)[O-])cc1`, the “activation” value is 2.53%.

Test system in a further experiment: not listed separately
The experiment is described as follows: qHTS assay to identify small molecule antagonists of the peroxisome proliferator-activated receptor delta (PPARd) signaling pathway - cell viability counter screen (AID 743213). Note: nearly all actives have a fitted effect of over 50% in size. Note: potency is the fitted concentration of half-maximal effect. The settings on record: PPARd-bla HEK293H viability, CellTiter-Glo luminescence, 17 h; series mostly up to 62 µM; viability change, negative = cytotoxic: at the top concentration. In a few lines:
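PPARd-bla HEK293H cells were treated with compounds plus agonist L165041 (300 nM final) for 17 h at 37 C. Viability was then read in the same wells by CellTiter-Glo luminescence after 30 min at room temperature.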
For the compound `Cc1cn([C@H]2C[C@H](F)[C@@H](CO)O2)c(=O)[nH]c1=O`, the “viability change, negative = cytotoxic” value was -12.1%.

Regarding `NC(=O)CCCCC(N)=O`, the “viability change, negative = cytotoxic” value was 2.63% [at 80.4 µM].

As to `CN(C)CC/C=C1\c2ccccc2Sc2ccc(Cl)cc21`, the Potency was 13.3 µM (active).

`Cc1cccc2sc(N)nc12`: the “viability change, negative = cytotoxic” value is 5.26% [at 80.4 µM].

Consider `O=C(O)CN1C(=O)c2cccc3cccc(c23)C1=O`, for which the “viability change, negative = cytotoxic” value is 17.7%.

As for `O=C1NC(=O)c2cccc3cccc1c23`, the “viability change, negative = cytotoxic” value was 8.5%.

Regarding `CCCc1nc2c(C)cc(-c3nc4ccccc4n3C)cc2n1Cc1ccc(-c2ccccc2C(=O)O)cc1`, the “viability change, negative = cytotoxic” value is 3.1%.

Turning to `FC(F)(F)C(F)(F)C(F)(F)C(F)(F)CCI`, the “viability change, negative = cytotoxic” value is -10.6% [at 28.9 µM].

In the case of `CCN(Cc1cccc(S(=O)(=O)O)c1)c1ccc(C(=C2C=CC(=[N+](CC)Cc3cccc(S(=O)(=O)O)c3)C=C2)c2ccccc2S(=O)(=O)[O-])cc1`, the “viability change, negative = cytotoxic” value was -21%.

With `CCN(CC)C(=O)/C(C#N)=C/c1cc(O)c(O)c([N+](=O)[O-])c1`, the “viability change, negative = cytotoxic” value was -10.9%.

For `CNS(=O)(=O)c1cc(C(=O)N2CCC(CCN3C4CCC3CC(n3c(C)nc5ccccc53)C4)(c3cccc(F)c3)CC2)c(Cl)cc1F` (stereo unspecified), the Potency is 7.76 µM (active).

On to `CCCCCCCC(=O)OCCCCCC`, for which the “viability change, negative = cytotoxic” value was -21.7%.

As to `CC(C)CC(O)CC(C)C`, the “viability change, negative = cytotoxic” value was -10.7%.

As to `COc1ccc(C)cc1`, the “viability change, negative = cytotoxic” value was 14.1%.

In the case of `COc1ccc(-n2nc(C(F)F)cc2-c2ccc(S(C)=O)cc2)cc1` (stereo unspecified), the “viability change, negative = cytotoxic” value is 0.424%.

For the compound `O=C(O)c1cc(Cl)cc(Cl)c1O`, the “viability change, negative = cytotoxic” value is 12.8%.

Turning to `COC(=O)c1sccc1S(N)(=O)=O`, the “viability change, negative = cytotoxic” value is 9.21%.

Take `CNC1CCCN(c2c(F)cc3c(=O)c(C(=O)O)cn(C4CC4)c3c2OC)C1` (stereo unspecified): the “viability change, negative = cytotoxic” value was -5.59%.

In the case of `c1ccc(CCCc2ccncc2)cc1`, the “viability change, negative = cytotoxic” value is 2.88%.

As for `Nc1ccc(NC(=O)c2ccc(N)cc2)cc1`, the “viability change, negative = cytotoxic” value was 1.11%.

Regarding `CNc1c2c(nn1C)CCCC2`, the “viability change, negative = cytotoxic” value is 1.87%.

Source of the values: PubChem BioAssay (Tox21).
